PubChem BioAssay (NCI)
This is part of a sample that, as a whole, favours compounds with a hit. Of some 83,000 tested, about 20% had one in any assay.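 Growth was measured after 48 h exposure to one concentration of compound in 96-well plates. Values under 10 count as active.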 Values without a mark were called inactive. The source made the active and inactive calls.

Legend:
Test in all cases: NCI-60 one-dose screen, 48 h (100 = growth as untreated, 0 = no growth, -100 = all killed)
Settings in all cases: 10 µM
[1] = test system: DU-145 prostate
[2] = test system: K-562 leukemia
[3] = test system: MALME-3M melanoma
[4] = test system: RXF 393 renal
[5] = test system: SF-268 CNS
[6] = test system: SF-295 CNS
[7] = test system: SF-539 CNS
[8] = test system: UACC-257 melanoma
[9] = test system: M14 melanoma
[10] = test system: MDA-MB-231 breast

| Compound | growth [1] | growth [2] | growth [3] | growth [4] | growth [5] | growth [6] | growth [7] | growth [8] | growth [9] | growth [10] |
| --- | --- | --- | --- | --- | --- | --- | --- | --- | --- | --- |
| CC(=O)CC(=O)N(C)C | 104% | 101% | 98.7% | 110% | 101% | 95.8% | 97.6% | 99.3% | 107% |  |
| COc1ccccc1NC(=O)C1=C(C)NC(C)=C(C(=O)Nc2ccccc2OC)C1c1cccc([N+](=O)[O-])c1 | 84.1% | 57.3% | 84.7% | 79.2% | 67% | 49.5% | 75.2% | 92.3% | 76.5% |  |
| Cc1cc2nc(CC(=O)c3cccc([N+](=O)[O-])c3)c(=O)[nH]c2cc1C | 100% | 73.7% | 98.5% | 107% | 98.1% | 75.4% | 88.2% | 97% | 81.4% |  |
| CC1C(=O)c2ccccc2CC1C(=O)O (stereo not given) | 135% | 103% |  | 120% | 130% |  | 101% | 92.8% | 113% | 109% |
| CSc1[nH]c(=O)ncc1F | 106% | 111% | 97.8% | 105% |  | 97.4% | 95.7% | 72.8% | 103% |  |
| Cc1ccc(C)n1-c1ccsc1C(=O)NNC(=O)C(Cl)Cl | 109% | 97.8% | 93.2% | 114% |  | 101% | 102% | 98.2% | 106% |  |
| O=C1C=CC(=O)N1c1ccc(I)cc1Cl | 110% | 114% |  | 110% | 126% |  | 97.1% | -2.76% (active) | 95.1% | 107% |
| CCCC(=O)Nc1ccc2c(c1)CN1C(=O)c3ccccc3C1=N2 | 101% | 102% |  | 109% | 101% | 86.7% | 89.6% | 102% |  | 103% |
| CC(=O)OC(C(=O)O)c1ccccc1 (stereo not given) | 106% | 108% |  | 112% | 101% | 113% | 111% | 106% | 110% | 105% |
| Cc1ccc(/C=C2\SC(=S)N(c3ccc(F)cc3)C2=O)o1 | 95.5% | 77.8% | 77% | 75% |  | 73% | 73.9% | 102% | 87.5% |  |
| CCOC(=O)Nc1nn[nH]n1 | 108% | 110% |  | 105% | 100% | 106% | 97.7% | 116% | 95.3% | 104% |
| CC1=NN(c2ccccc2)C(=O)/C1=C\N1CC(=O)NC1=S | 106% | 104% |  | 108% | 101% | 104% | 109% | 90.6% | 103% | 98.3% |
| CCCCC1(CC)COC(CCC)OC1 (stereo not given) | 102% | 106% |  | 101% | 98.6% | 119% | 98.3% | 101% | 99.7% | 106% |
| CCCCCC(C)(CC(=O)O)CC(=O)O | 122% | 106% |  | 101% | 122% |  | 105% | 101% | 109% | 138% |
| CCOC(=O)c1ccc(Nc2sc(C(=O)c3cccc([N+](=O)[O-])c3)c(N)c2C#N)cc1 | 29.2% | 16.1% |  | 15.8% | 44.4% | -44.3% (active) | 1.59% (active) | 17.4% | 24% | 45.9% |
| O=C(CCl)Nc1ccc2c(c1)C(=O)c1ccc(NC(=O)CCl)cc1C2=O | -55.7% (active) | -14.9% (active) |  | -86% (active) | -66.6% (active) | -22.6% (active) | -92.2% (active) | -12.2% (active) | -55.5% (active) | -48.2% (active) |

| Compound | growth [1] | growth [2] | growth [3] | growth [4] | growth [5] | growth [6] | growth [7] | growth [8] | growth [9] | growth [10] |
| --- | --- | --- | --- | --- | --- | --- | --- | --- | --- | --- |
| Cc1ccc(N)cc1[N+](=O)[O-] | 115% | 108% |  | 114% | 114% | 105% | 113% | 98.7% | 99.8% | 122% |
| CNc1nc(NC)c2cn[nH]c2n1 | 113% | 104% |  | 101% | 114% | 98.4% | 103% |  | 102% | 108% |
| Cc1ccc(C)n1-c1ccsc1C(=O)NNC(=O)CCl | 105% | 96.3% | 86.7% | 101% |  | 103% | 101% | 91.3% | 77.8% |  |
| CCCCCCCCCCCCCC(=O)Oc1ccc[nH]c1=O | 103% | 90% | 95.2% | 113% |  | 97.1% | 99% | 84.3% | 101% |  |
| O=S(=O)(O)c1ccc(Cl)c(Cl)c1 | 120% | 105% |  | 132% | 113% | 112% | 107% | 124% | 101% | 108% |
| CC(=O)NC(N)=S | 107% | 121% |  | 105% | 110% | 101% | 107% | 101% | 127% | 115% |
| O=c1[nH][nH]c(=O)c2cc([N+](=O)[O-])ccc12 | 126% | 98.9% |  | 109% | 111% | 117% | 108% | 110% | 99.9% | 106% |
| CCc1nc(N)nc(N)c1-c1ccc(Cl)cc1 | 55.4% | 20.3% |  | 71.6% | 49.2% | 37.5% |  | 72.4% |  | 69.9% |
| O=[N+]([O-])c1cccc2nsnc12 | 114% | 111% |  | 118% | 101% |  | 108% | 87.8% | 101% | 112% |
| CCCCCCCO | 114% | 106% |  | 97.3% | 125% |  | 89.5% | 93.5% | 98.5% | 104% |
| CN(C)CCN(C)CC(C)(C)C(=O)/C=C/c1ccc(Cl)cc1 | 6.16% (active) | 4.79% (active) | -27.7% (active) | -82.8% (active) |  | 20.5% | -25.9% (active) | 23.1% | -64.4% (active) |  |
| COc1ccccc1C1OC2=Nc3cc(C)c(C)cc3NC2C1=O (stereo not given) | 88% | 97.7% | 80.2% | 78.3% |  | 74.8% | 91% | 104% | 84.2% |  |
| CNC(=S)NC(C)(C)C | 108% | 103% | 97.1% | 112% |  | 104% | 99.9% | 92.7% | 98.8% |  |
| OCCN(CCO)C(=S)S | 111% | 111% | 95.1% | 113% |  | 101% | 106% | 79.6% | 108% |  |
| C/C(O)=C(\C=N\C(N)=S)C(=O)Nc1ccccc1 | 109% | 107% |  | 107% | 101% | 110% | 114% | 97.7% | 105% | 92.2% |
| Cc1cc(N2CCC(N3CCCC3)CC2)nc(/N=C(\N)Nc2ccc(Cl)c(Cl)c2)n1 | 16.3% | -44.4% (active) |  | -69.7% (active) | -4.09% (active) | -96.2% (active) | -84.7% (active) | -78.5% (active) | -85.9% (active) | -58.1% (active) |
